Here are results for 13 molecules from article PMC12864922, “TDP-43 directly inhibits mRNA accumulation in neurites through modulation of mRNA stability”.

In all, about 9,900 sequences were measured (“r (bound/input frequency ratio)”: median about 0.7, highest 2% from about 6.5 on). What follows is part of a selection rich in the highest values, with near analogues and random picks from the rest.

Sequences and labels used below:
B1: ENSMUSG00000004113.145|Cacna1b (ssRNA)
RNA: GGGAGUUCUACAGUCCGACGAUCGCUUCGAUAUCCGCAUGCUAAAAUAGCACAUGUAUGUAGAGAUGCGCUCAAGGGCCUGCCUUUCACCUACACUGUCACCAUAACAGGGACCAAAUCUGGAGGAUGUCCUUGCUGUUGAUUCUGGUUUUCAGUCACAACACUUUCACUGUUUGUCAUUUCUAUGUAGUUGAUCUAGAAAAAGCAGAAAUCAAAACAGGAAAGGAAAUGUUUGUGUAACUUUAAAAAAAAAGUCAACAUGUAGGAAGGUCUCCAUUUUGCAUUGUUUCUGUGUCUUGUAUGCCUCUUGCGGUCGCACUAGUGUGGAAUUCUCGGGUGUCAAGG
B2: ENSMUSG00000031028.502|Tub|9:15;46:52 (ssRNA)
RNA: GGGAGUUCUACAGUCCGACGAUCGCUUCGAUAUCCGCAUGCUACAAGUAAGCACACACCCUCUGGGAAGACAGGAGUCGGAAGCCAAGCACACACGCAACAGUCUGGAAGAGAGCUUUUGGUAAUCAUACCGUCUUCAGUGACAAGGCAACAAUGCUGUAAAGUGGGUUUGUUUGGUUUUGUUUUUUCUUUCUCUUUUAUGGAAAUGGCAGGUCUAUUUGCCUCAAACGUUAUGUAGAAGUAGUUCUAAGUUUAACAAGCAAUAGAGAUGACUGCUUAGCUAGGAUCUGCAGGGAGCUCUGCUCUCUUGCGGUCGCACUAGUGUGGAAUUCUCGGGUGUCAAGG
B3: ENSMUSG00000031028.254|Tub|5:10 (ssRNA)
RNA: GGGAGUUCUACAGUCCGACGAUCGCUUCGAUAUCCGCAUGCUAUGCCACACACCCAUCUGUGAGAAGCUUCUUGGAGCUGAGACACCAGAGGGAAGCAAAGAGCAUUUAGACAUUGCUUUUUGCUUUGAAAUAGAUAUGUUUGGAAACGCUAAGUAGAAGUUUAAAAAGUAGAGUCAUGUAGAGUCAUGCUUUGAAUAUGUGGGUCAUGCUUUAGAUAUGAAGAGGCUAUGCAGGUAAGGAGGCUGGAUUGAUGUAAAUGGAAGUAGUACUUUAAGAAAGCUCUAGAUUUCCCAGGUUGGACACUCUUGCGGUCGCACUAGUGUGGAAUUCUCGGGUGUCAAGG
B4: ENSMUSG00000090935.680|Synj2bp|248:252 (ssRNA)
RNA: GGGAGUUCUACAGUCCGACGAUCGCUUCGAUAUCCGCAUGCUAUUGAGAUUCACCACUGUCAGGAGCUCUCUCUCUCUGCUUAGAAUCAUCCAGACAGCGGGCUGGUCAGCCCACAUUAAAUAAGAACAUGUGGGACUAGAAUUCAGUCAACAAUGACAUGUUUCAUCAGGUGGUUAAAAUGUACAGAUUCUGUUGGAAAUGUUCCAUGGUAUUUCAAUAGCCAGAAUGAAGAACUGGGCUAAGUCCAGAGCUCUGCUCUCUGAGCAUCUGCCCCAGAUACAGAGGCAGACAUACAAGUGGAACUCUUGCGGUCGCACUAGUGUGGAAUUCUCGGGUGUCAAGG
B5: ENSMUSG00000031028.419|Tub|64:68;198:202;204:216;222:236 (ssRNA)
RNA: GGGAGUUCUACAGUCCGACGAUCGCUUCGAUAUCCGCAUGCUAUGGUGAGAAGAGCAGCCUAGUCUGUAAGAGUGCAGGGCAGCUGGAACCUUAGGCAGCUCCUCUCAUACCUACCGGCUCCACACCCUAACACUCUCCACCCUCUGCUCCAAACCAGUUCUUCUGCAGAGUGGUGAUGUUAGCUUCCCCAGCUCCUCUCCAAGUCUAGCUUUUUCUGUCCUUCUGGCUCCAAGGUGCUCACACACACACACACACACACUGUCACACACACACACACACGAGGAAAGGGCAAUCUGCAAACACUCUUGCGGUCGCACUAGUGUGGAAUUCUCGGGUGUCAAGG
B6: ENSMUSG00000031028.409|Tub (ssRNA)
RNA: GGGAGUUCUACAGUCCGACGAUCGCUUCGAUAUCCGCAUGCUAACAGGAAGAUCCCUUACCCCUCAUCCCCUCUUCUUUUUGGUCCUUGGCUGGGUAGCAAAUUGGUGAGAAGAGCAGCCUAGUCUGUAAGAGUGCAGGGCAGCUGGAACCUUAGGCAGCUCCUCUGUAUGCUACCGGCUCCACACCCUAACACUCUCCACCCUCUGCUCCAAACCAGUUCUUCUGCAGAGUGGUGAUGUUAGCUUCCCCAGCUCCUCUCCAAGUCUAGCUUUUUCUGUCCUUCUGGCUCCAAGGUGCUCUGUCUCUUGCGGUCGCACUAGUGUGGAAUUCUCGGGUGUCAAGG
B7: ENSMUSG00000031028.418|Tub|70:74;204:208;210:222;228:242 (ssRNA)
RNA: GGGAGUUCUACAGUCCGACGAUCGCUUCGAUAUCCGCAUGCUAGCAAAUUGGUGAGAAGAGCAGCCUAGUCUGUAAGAGUGCAGGGCAGCUGGAACCUUAGGCAGCUCCUCUCAUACCUACCGGCUCCACACCCUAACACUCUCCACCCUCUGCUCCAAACCAGUUCUUCUGCAGAGUGGUGAUGUUAGCUUCCCCAGCUCCUCUCCAAGUCUAGCUUUUUCUGUCCUUCUGGCUCCAAGGUGCUCACACACACACACACACACACUGUCACACACACACACACACGAGGAAAGGGCAAUCUGCUCUUGCGGUCGCACUAGUGUGGAAUUCUCGGGUGUCAAGG
B8: ENSMUSG00000031028.420|Tub (ssRNA)
RNA: GGGAGUUCUACAGUCCGACGAUCGCUUCGAUAUCCGCAUGCUAGAAGAGCAGCCUAGUCUGUAAGAGUGCAGGGCAGCUGGAACCUUAGGCAGCUCCUCUGUAUGCUACCGGCUCCACACCCUAACACUCUCCACCCUCUGCUCCAAACCAGUUCUUCUGCAGAGUGGUGAUGUUAGCUUCCCCAGCUCCUCUCCAAGUCUAGCUUUUUCUGUCCUUCUGGCUCCAAGGUGCUCUGUGUCUGUGUGUGUGUGUCUGUCUGUGUGUGUGUGUGUCGAGGAAAGGGCAAUCUGCAAACAAUGAACCUCUUGCGGUCGCACUAGUGUGGAAUUCUCGGGUGUCAAGG
B9: ENSMUSG00000031028.418|Tub (ssRNA)
RNA: GGGAGUUCUACAGUCCGACGAUCGCUUCGAUAUCCGCAUGCUAGCAAAUUGGUGAGAAGAGCAGCCUAGUCUGUAAGAGUGCAGGGCAGCUGGAACCUUAGGCAGCUCCUCUGUAUGCUACCGGCUCCACACCCUAACACUCUCCACCCUCUGCUCCAAACCAGUUCUUCUGCAGAGUGGUGAUGUUAGCUUCCCCAGCUCCUCUCCAAGUCUAGCUUUUUCUGUCCUUCUGGCUCCAAGGUGCUCUGUGUCUGUGUGUGUGUGUCUGUCUGUGUGUGUGUGUGUCGAGGAAAGGGCAAUCUGCUCUUGCGGUCGCACUAGUGUGGAAUUCUCGGGUGUCAAGG
B10: ENSMUSG00000031028.421|Tub (ssRNA)
RNA: GGGAGUUCUACAGUCCGACGAUCGCUUCGAUAUCCGCAUGCUACAGCCUAGUCUGUAAGAGUGCAGGGCAGCUGGAACCUUAGGCAGCUCCUCUGUAUGCUACCGGCUCCACACCCUAACACUCUCCACCCUCUGCUCCAAACCAGUUCUUCUGCAGAGUGGUGAUGUUAGCUUCCCCAGCUCCUCUCCAAGUCUAGCUUUUUCUGUCCUUCUGGCUCCAAGGUGCUCUGUGUCUGUGUGUGUGUGUCUGUCUGUGUGUGUGUGUGUCGAGGAAAGGGCAAUCUGCAAACAAUGAACAGAAGUCUCUUGCGGUCGCACUAGUGUGGAAUUCUCGGGUGUCAAGG
B11: ENSMUSG00000031028.416|Tub (ssRNA)
RNA: GGGAGUUCUACAGUCCGACGAUCGCUUCGAUAUCCGCAUGCUACUUGGCUGGGUAGCAAAUUGGUGAGAAGAGCAGCCUAGUCUGUAAGAGUGCAGGGCAGCUGGAACCUUAGGCAGCUCCUCUGUAUGCUACCGGCUCCACACCCUAACACUCUCCACCCUCUGCUCCAAACCAGUUCUUCUGCAGAGUGGUGAUGUUAGCUUCCCCAGCUCCUCUCCAAGUCUAGCUUUUUCUGUCCUUCUGGCUCCAAGGUGCUCUGUGUCUGUGUGUGUGUGUCUGUCUGUGUGUGUGUGUGUCGAGGACUCUUGCGGUCGCACUAGUGUGGAAUUCUCGGGUGUCAAGG
B12: ENSMUSG00000031028.419|Tub (ssRNA)
RNA: GGGAGUUCUACAGUCCGACGAUCGCUUCGAUAUCCGCAUGCUAUGGUGAGAAGAGCAGCCUAGUCUGUAAGAGUGCAGGGCAGCUGGAACCUUAGGCAGCUCCUCUGUAUGCUACCGGCUCCACACCCUAACACUCUCCACCCUCUGCUCCAAACCAGUUCUUCUGCAGAGUGGUGAUGUUAGCUUCCCCAGCUCCUCUCCAAGUCUAGCUUUUUCUGUCCUUCUGGCUCCAAGGUGCUCUGUGUCUGUGUGUGUGUGUCUGUCUGUGUGUGUGUGUGUCGAGGAAAGGGCAAUCUGCAAACACUCUUGCGGUCGCACUAGUGUGGAAUUCUCGGGUGUCAAGG
B13: ENSMUSG00000031028.417|Tub (ssRNA)
RNA: GGGAGUUCUACAGUCCGACGAUCGCUUCGAUAUCCGCAUGCUAUGGGUAGCAAAUUGGUGAGAAGAGCAGCCUAGUCUGUAAGAGUGCAGGGCAGCUGGAACCUUAGGCAGCUCCUCUGUAUGCUACCGGCUCCACACCCUAACACUCUCCACCCUCUGCUCCAAACCAGUUCUUCUGCAGAGUGGUGAUGUUAGCUUCCCCAGCUCCUCUCCAAGUCUAGCUUUUUCUGUCCUUCUGGCUCCAAGGUGCUCUGUGUCUGUGUGUGUGUGUCUGUCUGUGUGUGUGUGUGUCGAGGAAAGGGCCUCUUGCGGUCGCACUAGUGUGGAAUUCUCGGGUGUCAAGG

Sequence of TDP-43 (Q13148 whole entry): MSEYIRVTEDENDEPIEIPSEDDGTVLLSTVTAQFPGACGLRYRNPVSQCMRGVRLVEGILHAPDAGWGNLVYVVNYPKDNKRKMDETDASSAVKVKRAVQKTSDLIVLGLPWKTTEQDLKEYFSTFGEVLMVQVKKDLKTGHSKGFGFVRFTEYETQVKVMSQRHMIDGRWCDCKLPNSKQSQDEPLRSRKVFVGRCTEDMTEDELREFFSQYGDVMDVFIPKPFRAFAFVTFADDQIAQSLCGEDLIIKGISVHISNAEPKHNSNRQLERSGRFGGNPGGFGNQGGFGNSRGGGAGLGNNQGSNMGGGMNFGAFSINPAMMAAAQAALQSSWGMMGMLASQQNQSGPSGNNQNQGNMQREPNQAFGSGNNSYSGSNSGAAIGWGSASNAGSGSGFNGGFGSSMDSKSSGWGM

The target in this experiment is TDP-43 (Homo sapiens, UniProt Q13148 1-414). As to the kind of experiment: RNA Bind-n-Seq with designed 260-mer pool; 25 mM Tris-HCl, 150 mM KCl, 3 mM MgCl2, BSA (printed 500 mg/mL), 20 units/mL SUPERase IN; pH not stated; 500 nM RNA pool, 1 h, 4 C; TDP-43 5, 50, 500 nM; high values mean tight binding. The following applies: protein: recombinant; tags: SBP (GST cleaved off with PreScission; pGEX-GST-SBP). The method, boiled down:
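Recombinant SBP-tagged TDP-43 at 5, 50 or 500 nM was captured on streptavidin beads, then incubated 1 h at 4 °C with 500 nM of an in vitro-transcribed 260-nt 3′ UTR oligo pool in 25 mM Tris-HCl, 150 mM KCl, 3 mM MgCl2, BSA and SUPERase IN. Bound RNA was washed, eluted with biotin, reverse transcribed, PCR-amplified and sequenced. Binding is R, each oligo's mapped-read-normalized abundance in the bound sample divided by its abundance in input. Duplicates used two independent protein batches.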
For B1, the binding signal is 0.241 R (bound/input frequency ratio).
Then B2, with 0.277 R (bound/input frequency ratio); and B3, with 1.12 R (bound/input frequency ratio).
Then B4, with 0.197 R (bound/input frequency ratio); and B5, with 3.42 R (bound/input frequency ratio); and B6, with 0.927 R (bound/input frequency ratio).
Take B7: the binding signal was 3.24 R (bound/input frequency ratio).
Consider B8, for which the binding signal is 7.33 R (bound/input frequency ratio).
For B9, the binding signal is 7.04 R (bound/input frequency ratio).
With B10, the binding signal was 5.82 R (bound/input frequency ratio).
As to B11, the binding signal is 6.14 R (bound/input frequency ratio).
The figure for B12 is 5.95 R (bound/input frequency ratio); for B13 it is 6.83 R (bound/input frequency ratio).
